From PubChem BioAssay AID1478 (National Center for Advancing Translational Sciences (NCATS), 2009)
Where “and” joins values, the source holds several entries; their conditions need not be identical. Equal values may be shown once. Screen size: about 200,000 compounds; about 860 (0.43%) were called active. This is one part of a sample in which actives are shown more often than they occur. Values without a mark were called inactive. Calls come from the whole dose curve; as a rule, active = well fitted inhibition curve with a large enough effect; inconclusive = small, poorly fitted or top-dose-only effect; inactive = flat fitted curve, though single readings scatter.

These molecules were tested against Cruzipain (Trypanosoma cruzi) (UniProt P25779) (assay: qHTS Assay for Promiscuous and Specific Inhibitors of Cruzain (with detergent)). Conditions: purified cruzain, Z-FR-AMC fluorescence, 0.01% Triton.
Method: Cruzain (3.4.22.51) is a cysteine protease from the tropical parasite Trypanosoma cruzi. Dual qHTS experiment was performed against the NCGC compound collection in order to 1) identify novel inhibitors of the enzyme and 2) profile the compound collection for promiscuous inhibitors operating via colloidal aggregation (by performing detergent-free and detergent-containing comparison screens). Cruzain was assayed by the use of fluorogenic coumarin-based substrate Z-FR-AMC: proteolytic cleavage releases AMC, whose fluorescence is measured at 360 nm excitation and 450 nm emission. Purified cruzain was supplied by the labs of Prof. James McKerrow and Brian Shoichet, UC San Francisco.
This assay had 0.01% Triton X-100 concentration. See also releated assay "qHTS Assay for Promiscuous and Specific Inhibitors of Cruzain (without detergent)" with 0.00005% Triton X-100.
See following references for additional details:
Assay Provider: Shoichet, Brian; University of California, San Fancisco
Screening Center PI: Austin, C.P.
Screening Center: NIH Chemical Genomics Center [NCGC]
Buffer: 100 mM Sodium Acetate, pH 5.5, 5 mM DTT, Triton X-100 concentration: 0.01%.
Buffer in columns 3 and 4 as negative control (no enzyme).
Substrate solution: 2 uM final concentration of Z-FR-AMC (catalog number I-1160, Bachem) dispensed throughout the plate.
Enzyme: 1.5 nM Cruzain final concentration in columns 1, 2, 5-48. Column 1 is neutral (100% activity). Column 2 contained titration of covalent inhibitor K11777, starting concentration 1 mM, then 1:2 dilution in duplicate).
Three uL of enzyme or buffer were dispensed to 1536-well Greiner black solid bottom plates. Compounds and controls (23 nL) were transferred via Kalypsys PinTool. The plates were incubated for 15 min at room temperature, and then 1 uL of substrate solution was added to start the reaction. The plates were immediately transferred to and read 4 times every 30 seconds for 2 min on ViewLux High-throughput CCD imager (Perkin-Elmer) using 360 nm excitation and 450 nm emission fluorescence protocol. The fluorescence intensity difference between the third and the first time points (time lapse of 60 seconds) was used to compute reaction progress.
Note: nearly all actives have a fitted effect of over 40% in size.
Potency is the fitted concentration of half-maximal effect.

Chain of Cruzipain (Trypanosoma cruzi) (P25779 123-467 limits assumed): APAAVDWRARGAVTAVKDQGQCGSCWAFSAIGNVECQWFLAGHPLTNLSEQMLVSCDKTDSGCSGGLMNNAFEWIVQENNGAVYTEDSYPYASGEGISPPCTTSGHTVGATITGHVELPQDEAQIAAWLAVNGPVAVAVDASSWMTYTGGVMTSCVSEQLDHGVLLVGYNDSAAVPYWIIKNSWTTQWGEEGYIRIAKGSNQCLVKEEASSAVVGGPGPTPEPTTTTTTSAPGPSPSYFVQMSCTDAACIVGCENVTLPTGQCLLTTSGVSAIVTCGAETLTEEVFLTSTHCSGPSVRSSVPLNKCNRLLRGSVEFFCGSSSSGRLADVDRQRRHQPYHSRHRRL

SMILES	max response, negative = inhibition	Potency
Cc1ccccc1CNC(=O)C(=O)NCC(c1cccs1)S(=O)(=O)c1cccs1 (stereo not drawn)	-2.25%	–
CN(c1ccc(C(=O)NCc2ccccn2)cc1)S(C)(=O)=O	1.59%	–
CCc1ccccc1NC(=O)Cc1ccc(NC(=O)N2CCCCc3ccccc32)cc1	-5.61%	–
CCOc1ccc(C(NC(=O)c2cc(OC)c(OC)c(OC)c2)c2cc(Cl)c3cccnc3c2O)cc1 (stereo not drawn)	1.88%	–
Cc1c(C(=O)N(C)C)sc2c1c(=O)n(-c1ccc(F)cc1)c(=O)n2CC(=O)N(C)c1ccccc1	1.44%	–
Clc1ccccc1-c1cc(NCCN2CCOCC2)ncn1	0.682%	–
CCOc1ccc(NC(=O)c2cc3c(=O)n(Cc4cccs4)ccc3nc2C)cc1	-4.36%	–
Cc1nnnn1/C(=C\c1ccccc1)C(=O)OCC(=O)N1CC2(C)CC1CC(C)(C)C2 (stereo not drawn)	-0.133%	–
COc1cc(NC(=O)CSc2nc3nc(C)c(Cc4ccc(C)cc4)c(C)n3n2)cc(OC)c1OC	-4.19%	–
COc1cc(NC(=S)NCCSc2ccc(C)cc2)cc(OC)c1	–	2 µM (active)
CC(C)Nc1nc(N(c2ccccc2)c2ccccc2)nc(-n2ccnc2)n1	1.14%	–
c1ccc(Nc2nc(N3CCOCC3)c3ccccc3n2)cc1	–	14.1 µM (active)
CCOC(=O)c1ccc(CSc2nnc3cc(C)c4ccccc4n23)cc1	-5.57%	–
Cc1ccc(F)c(NC(=O)CCc2ccccc2)c1	2.16%	–
CCOC(=O)c1cc2c(=O)n3ccccc3nc2n(Cc2ccco2)c1=NC(=O)c1ccc(F)cc1	-23.1%	–
O=C(CSc1nc2nccnc2c(=O)n1CCc1c[nH]c2ccccc12)Nc1ccccc1F	-2.4%	–
Cc1cccc(C(=O)NCC(=O)OCC(=O)N2CC3(C)CC2CC(C)(C)C3)c1 (stereo not drawn)	–	14.1 µM (active)
CCN(CC)CCNc1ncnc2c1cnn2-c1cc(Cl)ccc1C	0.243%	–
Cc1oc2ccc(O)c(CN3CCCCC3)c2c1C(=O)Nc1cccc(C(F)(F)F)c1	-4.76%	–
CCn1cc2nc(SCc3cccc(F)c3)n(CCc3ccccc3)c(=O)c2n1	-3.27%	–

SMILES	max response, negative = inhibition	Potency
O=C(Nc1ccc(Br)cc1)c1ccc(Br)c(S(=O)(=O)NCc2ccccc2)c1	-3.54%	–
COc1ccccc1-n1c(-c2ccc(C)cc2)cn2c3c(=O)n(C)c(=O)n(C)c3nc12	0.477%	–
Cc1cc(C)nc(N(C#N)CC(=O)Nc2ccccc2)n1	7.7%	–
CCOC(=O)c1cccc(NC(=O)c2cc(CN3CCCC3)on2)c1	-1.68%	–
COc1ccc(Cl)cc1NC(=O)COC(=O)C(CC(C)C)N1C(=O)C2CC=CCC2C1=O (stereo not drawn)	–	12.6 µM (active)
COc1ccc(Cn2c(C(=O)O)c(CNCc3cccc(OC)c3)c3ccc(C)cc32)cc1	-10.4%	–
CN(C)c1ccc(-c2nc(NCCN3CCOCC3)c3ccccc3n2)cc1	-4.87%	–
COC(=O)c1scc(-c2ccc(C)cc2)c1S(=O)(=O)Nc1cc(Cl)c(OC)cc1OC	-7.07%	–
CCc1ccccc1NC(=O)c1cnn(-c2ccc(F)cc2)c1C1CCNCC1	-1.82%	–
Cc1ccc(S(=O)(=O)c2c(Nc3cccc(Cl)c3)sc(C(=O)c3ccc4c(c3)OCO4)c2N)cc1	-3.98%	–
Cc1ccc(C(=O)COC(=O)C(Cc2c[nH]c3ccccc23)NC(=O)c2ccc(Br)cc2)cc1 (stereo not drawn)	-0.996%	–
CCCn1c(-c2ccc(F)cc2)nc2c(NCC3CCCN3CC)nc(C)nc21 (stereo not drawn)	-1.1%	–
CC(=O)CCC(=O)c1ccc2ccccc2c1	-3%	–
CNc1ccc(-c2nc(-c3ccco3)no2)cc1[N+](=O)[O-]	-3.84%	–
Cc1ccc(-c2c3c(=O)n(C)c(=O)n(C)c3cn2-n2cnnc2)cc1	–	10 µM (active)
COc1ccc(Cn2ccn(CC(=O)Nc3cc(C)ccc3C)c(=O)c2=O)cc1	-6.93%	–
COc1ccc(C)cc1-n1nnnc1SCC(=O)c1cc(C)n(Cc2ccco2)c1C	-1.61%	–
COc1cc(NC(=O)Nc2ccc(C)cc2)cc([N+](=O)[O-])c1	-3.61%	–
Clc1ccccc1CSc1nncn2c1cc1occc12	-2.67%	–
COc1ccccc1NC(=O)C(=O)c1cc(C)n(-c2ccccc2F)c1C	-2.07%	–

SMILES	max response, negative = inhibition	Potency
CC(NC(=O)CCc1cn(Cc2ccccc2Cl)c2ccccc12)c1ccccc1 (stereo not drawn)	-2.02%	–
CC(=O)c1nn(-c2ccc(OC(F)(F)F)cc2)nc1Nc1ccccc1	1.04%	–
CC(C)Oc1c(Br)cc(Br)cc1/C=N/NC(N)=S	–	0.708 µM (active)
O=C1CCCN1CCCNc1ncnc2c1[nH]c1ccccc12	–	15.8 µM (active)
Cc1ccc(-c2cn3c(n2)sc2cc(C(=O)NCc4cccs4)ccc23)c(C)c1	-2.89%	–
COc1ccccc1CNC(=O)c1ccc(CS(=O)c2ccccc2Cl)o1 (stereo not drawn)	-8.94%	–
CCOc1ccc(N(C)S(=O)(=O)c2cc(-c3cnc(C)o3)ccc2OC)cc1	-8.69%	–
CCOC(=O)c1ccc(-n2c(CCC(=O)O)ccc2-c2ccccc2)cc1	-12%	–
N#Cc1nc(N)nc(N(c2ccccc2)c2ccccc2)n1	–	2.24 µM (active)
O=C(/C=C/c1ccccc1)c1ccccc1O	-1.13% and 3.47%	–
COc1ccc2[nH]c3c(c2c1)CCN(C(=O)CCC1CCCC1)C3c1ccc(F)cc1 (stereo not drawn)	7.03%	–
COc1ccc(-c2nc3scc(CCNS(=O)(=O)c4cc(F)ccc4OC)n3n2)cc1OC	-6.79%	–
O=C(CCc1nc(CN2CCN(S(=O)(=O)c3ccc(Br)cc3)CC2)no1)N1CCCCC1	-0.641%	–
Cc1ccc(Cn2c(CNC(=O)Cc3cccc(C)c3)nc3cccnc32)cc1	-1.98%	–
O=C1CCCc2cc(S(=O)(=O)N3CCCC(C(=O)NCc4ccccc4)C3)ccc2N1 (stereo not drawn)	-1.43%	–
Cc1cccc(CNC(=O)c2cnc3sc(N4CCCCC4)nn3c2=O)c1	3.23%	–
O=C(NCCCO)C(=O)Nc1c2c(nn1-c1ccc(F)cc1)CSC2	-6.19%	–
Cc1ccc(-c2cnc(C3CC3)o2)cc1S(=O)(=O)Nc1cccc(C)c1C	-6.32%	–
